# “And” between values parts separate entries of the source, which are not always exact repeats. Identical values can stand only once. Inconclusive results are not listed. The source made the active and inactive calls. The calls were made as follows: active = hit-call score of the fitted dose curve at least 0.9, where 1 is the maximum; inconclusive = response in the unintended direction; inactive = score below 0.9.
# Experiments:
# [1] = biological target: human Endothelin Receptor Type A (ETA), EDNRA (gene 1909) (UniProt P25101); experiment: NVS_GPCR_hETA: NovaScreen (NVS) G Protein-Coupled Receptor Assay for human Endothelin Receptor Type A (ETA) (AID 2283265)
# In short: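 Binding of radioligand to membrane protein extracted from SH-SY5Y cells was read by filtration and scintillation after 3 h. Compounds were screened at 25 uM in duplicate, with hits followed up in singleton concentration series to 50 uM.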
# [2] = biological target: human Dopamine Receptor D2 (DRD2), DRD2 (gene 1813) (UniProt P14416); experiment: NVS_GPCR_hDRD2s: NovaScreen (NVS) G Protein-Coupled Receptor Assay for human Dopamine Receptor D2 (DRD2) (AID 2283266)
# In short: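 Test compound (25 uM, duplicate in the primary screen; concentration series at follow-up) competed with radioligand for human DRD2 in CHO-derived membrane protein. Filter-based scintillation counting was done 1.5 hours after dosing, with loss of signal analysed against DMSO.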
# [3] = biological target: human Endothelin Receptor Type B (ETB), EDNRB (gene 1910) (UniProt P24530); experiment: NVS_GPCR_hETB: NovaScreen (NVS) G Protein-Coupled Receptor Assay for human Endothelin Receptor Type B (ETB) (AID 2283267)
# In short: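 Filter-based scintillation readout of radioligand displacement, 4 h, using membranes from human astrocytoma cells. Actives from a 25 uM duplicate screen were retested in concentration-response (top 50 uM) relative to DMSO baseline.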
# [4] = biological target: D(1A) dopamine receptor (Homo sapiens) (UniProt P21728); experiment: NVS_GPCR_hDRD1: NovaScreen (NVS) G Protein-Coupled Receptor Assay for human Dopamine Receptor D1 (DRD1) (AID 2283269)
# In short: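 HEK293-derived receptor preparation; radioligand competitive displacement; 1 h; filtration + scintillation counting. DMSO = negative control/baseline. Primary: 25 uM, duplicate; secondary: concentration–response for actives.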
# [5] = biological target: human Muscarinic, M4 Receptor, CHRM4 (gene 1132) (UniProt P08173); experiment: NVS_GPCR_hM4: NovaScreen (NVS) G Protein-Coupled Receptor Assay for human Muscarinic, M4 Receptor (AID 2283274)
# In short: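 Filter-based scintillation counting of radioligand bound to CHO-expressed human M4 preparations after 1 h; loss of signal fitted versus DMSO. Initial duplicate testing at 25 uM, concentration-response follow-up for actives.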
# [6] = biological target: Muscarinic acetylcholine receptor M5 (Homo sapiens) (UniProt P08912); experiment: NVS_GPCR_hM5: NovaScreen (NVS) G Protein-Coupled Receptor Assay for human Muscarinic, M5 Receptor (AID 2283275)
# In short: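 Chemicals passing a primary duplicate screen at 25 uM were run as singleton concentration series, maximum 50 uM. Displacement of a specific radioligand from CHO-extracted receptor was read by filter scintillation after 1 h, relative to DMSO.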
# [7] = biological target: human Neuropeptide Receptor Y1 (NPY1), NPY1R (gene 4886) (UniProt P25929); experiment: NVS_GPCR_hNPY1: NovaScreen (NVS) G Protein-Coupled Receptor Assay for human Neuropeptide Receptor Y1 (NPY1) (AID 2283276)
# In short: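 Displacement of specific radioligand from NPY1 receptor of SK-N-MC origin, read by filtration and scintillation after 1 h. Compounds first tested at 25 uM in duplicate, then actives in concentration series; signal loss relative to DMSO.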
# [8] = biological target: human Neurokinin, NK2 Receptor, TACR2 (gene 6865) (UniProt P21452); experiment: NVS_GPCR_hNK2: NovaScreen (NVS) G Protein-Coupled Receptor Assay for human Neurokinin, NK2 Receptor (AID 2283278);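 also: actives reduce bound radioligand signal relative to DMSO baseline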
# In short: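 Filter-based scintillation counting measured radioligand bound to receptor extracted from CHO cells, 4 hours after compound addition. Chemicals screened first at 25 uM in duplicate, with actives retested in concentration series relative to DMSO.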
# [9] = biological target: human Neurotensin Receptor (NTS), NTSR1 (gene 4923) (UniProt P30989); experiment: NVS_GPCR_hNTS: NovaScreen (NVS) G Protein-Coupled Receptor Assay for human Neurotensin Receptor (NTS) (AID 2283279)
# In short: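 Compounds competed with a radiolabelled ligand for binding to CHO-derived human neurotensin receptor; bound signal counted after filtration, 1 h. Screened first at a single concentration of 25 uM in duplicate, then concentration series to 50 uM maximum for actives.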
# [10] = biological target: human Opioid Receptor Delta 1 (Opiate D1), OPRD1 (gene 4985) (UniProt P41143); experiment: NVS_GPCR_hOpiate_D1: NovaScreen (NVS) G Protein-Coupled Receptor Assay for human Opioid Receptor Delta 1 (Opiate D1) (AID 2283280)
# In short: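 Membrane preparations from CHO cells bearing the human receptor were incubated 1 h with test chemical, and bound radioligand was counted after filtration. Actives from 25 uM duplicate screening were retested in concentration-response.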
# [11] = biological target: human Orphanin, Opioid Related Nociceptin Receptor 1 (ORL1), OPRL1 (gene 4987) (UniProt P41146); experiment: NVS_GPCR_hORL1: NovaScreen (NVS) G Protein-Coupled Receptor Assay for human Orphanin, Opioid Related Nociceptin Receptor 1 (ORL1) (AID 2283283)
# In short: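 Cell-free binding using HEK293-derived receptor protein: radioligand displacement measured by filter scintillation 1 hour after dosing. Primary testing at 25 uM in duplicate, followed by singleton concentration series up to 50 uM; DMSO served as negative control.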
# [12] = biological target: human Leukotriene B4 Receptor 1 (LTB4-BLT1), LTB4R (gene 1241) (UniProt Q15722); experiment: NVS_GPCR_hLTB4_BLT1: NovaScreen (NVS) G Protein-Coupled Receptor Assay for human Leukotriene B4 Receptor 1 (LTB4-BLT1) (AID 2283271)
# In short: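 Cell-free human neutrophil receptor preparation, 1 h exposure, radioligand binding read by filter scintillation counting. Single 25 uM duplicate screen, then concentration series topping at 50 uM; binding loss scored against DMSO baseline.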
# [13] = biological target: human Histamine 1 Receptor (H1), HRH1 (gene 3269) (UniProt P35367); experiment: NVS_GPCR_hH1: NovaScreen (NVS) G Protein-Coupled Receptor Assay for human Histamine 1 Receptor (H1) (AID 2283268)
# In short: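 Filter-based scintillation detection of radioligand binding to human H1, 1 h incubation; chemicals screened in duplicate at 25 uM, then concentration-response; signal loss relative to DMSO taken as activity.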
# [14] = biological target: human Thromboxane A2 Receptor (TXA2), TBXA2R (gene 6915) (UniProt P21731); experiment: NVS_GPCR_hTXA2: NovaScreen (NVS) G Protein-Coupled Receptor Assay for human Thromboxane A2 Receptor (TXA2) (AID 2283282);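 also: actives reduce bound radioligand signal relative to DMSO baseline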
# In short: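 Human platelet-derived receptor preparation incubated with test chemical and radiolabelled ligand for 1 hour, cell-free. Bound label was separated by filtration and counted; displacement relative to DMSO controls gave activity, screened at 25 uM, then titrated.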
# [15] = biological target: human Vasopressin 1A Receptor (V1A), AVPR1A (gene 552) (UniProt P37288); experiment: NVS_GPCR_hV1A: NovaScreen (NVS) G Protein-Coupled Receptor Assay for human Vasopressin 1A Receptor (V1A) (AID 2283284)
# In short: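 Single-concentration duplicate screen at 25 uM, with concentration-response follow-up (top 50 uM) for actives. The assay measured displacement of a radioligand from human platelet-derived receptor after 1.5 h, detected by filtration and scintillation counting.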
# [16] = biological target: Muscarinic acetylcholine receptor M3 (Homo sapiens) (UniProt P20309); experiment: NVS_GPCR_hM3: NovaScreen (NVS) G Protein-Coupled Receptor Assay for human Muscarinic, M3 Receptor (AID 2283272)
# In short: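 Radioligand displacement binding on human M3 receptor in CHO-derived membranes, 1 h incubation, filter-based scintillation counting. Primary screen in duplicate at 25 uM; actives followed up in concentration series; loss of signal versus DMSO.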
# [17] = biological target: Muscarinic acetylcholine receptor M2 (Homo sapiens) (UniProt P08172); experiment: NVS_GPCR_hM2: NovaScreen (NVS) G Protein-Coupled Receptor Assay for human Muscarinic, M2 Receptor (AID 2283273)
# In short: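 Filter-based radiodetection read bound radioligand 1 h after dosing CHO-derived membrane protein. Single-concentration duplicates (25 uM) first, then concentration-response for actives; signal loss versus DMSO scored.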
# [18] = biological target: human Purinergic Receptor P2Y, P2RY1 (gene 5028) (UniProt P47900); experiment: NVS_GPCR_hPY2: NovaScreen (NVS) G Protein-Coupled Receptor Assay for human Purinergic Receptor P2Y (AID 2283281)
# In short: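 Filtration scintillation readout of radioligand displacement on U937 extract, measured 1 h post-dosing. Single 25 uM duplicate screen, then singleton concentration series to 50 uM for chemicals passing threshold; DMSO as baseline.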
# [19] = biological target: Neuropeptide Y receptor type 2 (Homo sapiens) (UniProt P49146); experiment: NVS_GPCR_hNPY2: NovaScreen (NVS) G Protein-Coupled Receptor Assay for human Neuropeptide Receptor Y2 (NPY2) (AID 2283277)
# In short: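 Chemicals were first tested in duplicate at 25 uM, then actives in singleton concentration series to 50 uM. Tracer binding to SK-N-MC-derived protein measured cell-free after 1 h via filter scintillation; signal loss relative to DMSO.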
# [20] = biological target: Muscarinic acetylcholine receptor M1 (Homo sapiens) (UniProt P11229); experiment: NVS_GPCR_hM1: NovaScreen (NVS) G Protein-Coupled Receptor Assay for human Muscarinic, M1 Receptor (AID 2283270)
# In short: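 Actives from a duplicate 25 uM single-point screen were retested in concentration series. Binding measured as displacement of a radioligand from CHO-derived receptor preparation, 1 h incubation, filtration and scintillation counting, analysed as signal loss against DMSO.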
# Sequence of human Orphanin, Opioid Related Nociceptin Receptor 1 (ORL1), OPRL1 (gene 4987) (P41146 whole entry, looked up): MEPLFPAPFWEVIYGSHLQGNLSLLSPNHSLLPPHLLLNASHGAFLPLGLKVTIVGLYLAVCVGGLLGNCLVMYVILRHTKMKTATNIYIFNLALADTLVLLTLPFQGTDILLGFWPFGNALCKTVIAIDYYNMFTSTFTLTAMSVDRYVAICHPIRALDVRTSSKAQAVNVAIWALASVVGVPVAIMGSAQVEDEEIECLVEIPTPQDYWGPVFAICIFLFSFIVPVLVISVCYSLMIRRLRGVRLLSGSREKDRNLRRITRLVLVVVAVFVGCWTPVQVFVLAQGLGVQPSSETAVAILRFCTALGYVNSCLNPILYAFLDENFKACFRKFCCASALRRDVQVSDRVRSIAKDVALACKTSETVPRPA
# Sequence of Muscarinic acetylcholine receptor M5 (Homo sapiens) (P08912 whole entry, looked up): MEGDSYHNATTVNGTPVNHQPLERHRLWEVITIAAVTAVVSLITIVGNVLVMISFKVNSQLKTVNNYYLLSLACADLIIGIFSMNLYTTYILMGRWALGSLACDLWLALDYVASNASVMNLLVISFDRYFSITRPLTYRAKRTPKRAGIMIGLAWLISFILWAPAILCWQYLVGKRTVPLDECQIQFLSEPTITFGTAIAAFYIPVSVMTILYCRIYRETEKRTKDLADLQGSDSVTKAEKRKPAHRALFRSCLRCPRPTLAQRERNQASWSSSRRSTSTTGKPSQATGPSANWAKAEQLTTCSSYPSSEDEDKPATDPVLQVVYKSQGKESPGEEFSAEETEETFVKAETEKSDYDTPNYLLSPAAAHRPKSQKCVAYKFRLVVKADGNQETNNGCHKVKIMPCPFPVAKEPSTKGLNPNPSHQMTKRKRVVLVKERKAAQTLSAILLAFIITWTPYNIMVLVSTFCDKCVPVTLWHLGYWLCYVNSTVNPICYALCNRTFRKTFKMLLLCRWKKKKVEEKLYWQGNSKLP
# Sequence of human Dopamine Receptor D2 (DRD2), DRD2 (gene 1813) (P14416 whole entry, looked up): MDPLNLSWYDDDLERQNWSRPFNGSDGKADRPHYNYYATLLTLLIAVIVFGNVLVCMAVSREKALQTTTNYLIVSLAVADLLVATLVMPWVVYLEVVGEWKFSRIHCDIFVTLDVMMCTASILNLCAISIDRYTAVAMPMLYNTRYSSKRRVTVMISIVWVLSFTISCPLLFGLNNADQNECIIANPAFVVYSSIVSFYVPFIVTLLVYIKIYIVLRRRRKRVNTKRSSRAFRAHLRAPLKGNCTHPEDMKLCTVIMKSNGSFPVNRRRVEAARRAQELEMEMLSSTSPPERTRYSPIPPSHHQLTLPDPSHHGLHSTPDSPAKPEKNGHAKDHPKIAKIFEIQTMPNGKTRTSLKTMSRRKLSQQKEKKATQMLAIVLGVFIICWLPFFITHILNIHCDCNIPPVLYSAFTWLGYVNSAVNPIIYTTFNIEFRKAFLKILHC
# Sequence of human Muscarinic, M4 Receptor, CHRM4 (gene 1132) (P08173 whole entry, looked up): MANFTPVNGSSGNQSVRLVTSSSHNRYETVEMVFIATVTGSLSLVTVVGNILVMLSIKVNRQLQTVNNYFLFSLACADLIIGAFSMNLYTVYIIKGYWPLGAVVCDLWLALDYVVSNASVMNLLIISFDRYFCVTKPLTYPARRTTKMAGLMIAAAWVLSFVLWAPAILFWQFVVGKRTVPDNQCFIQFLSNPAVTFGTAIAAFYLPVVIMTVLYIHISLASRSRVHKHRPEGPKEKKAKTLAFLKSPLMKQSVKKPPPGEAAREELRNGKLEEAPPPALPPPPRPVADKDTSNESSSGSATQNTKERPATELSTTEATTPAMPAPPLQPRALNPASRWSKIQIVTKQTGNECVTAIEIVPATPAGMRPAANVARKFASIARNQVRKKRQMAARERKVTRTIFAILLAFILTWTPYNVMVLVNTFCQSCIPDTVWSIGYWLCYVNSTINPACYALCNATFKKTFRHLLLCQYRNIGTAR
# Sequence of D(1A) dopamine receptor (Homo sapiens) (P21728 whole entry, looked up): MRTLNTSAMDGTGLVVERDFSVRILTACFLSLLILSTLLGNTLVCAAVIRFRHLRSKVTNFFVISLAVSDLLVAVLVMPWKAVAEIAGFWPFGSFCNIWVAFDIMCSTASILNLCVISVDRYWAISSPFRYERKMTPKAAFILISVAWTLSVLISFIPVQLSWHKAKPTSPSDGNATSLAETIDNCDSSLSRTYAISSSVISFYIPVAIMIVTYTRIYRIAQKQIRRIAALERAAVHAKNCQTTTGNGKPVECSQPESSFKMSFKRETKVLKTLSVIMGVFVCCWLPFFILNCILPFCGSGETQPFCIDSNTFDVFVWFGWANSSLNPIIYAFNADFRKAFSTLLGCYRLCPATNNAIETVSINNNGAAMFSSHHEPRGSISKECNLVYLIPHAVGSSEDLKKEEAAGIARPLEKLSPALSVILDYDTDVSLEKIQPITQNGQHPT
# Sequence of human Neurokinin, NK2 Receptor, TACR2 (gene 6865) (P21452 whole entry, looked up): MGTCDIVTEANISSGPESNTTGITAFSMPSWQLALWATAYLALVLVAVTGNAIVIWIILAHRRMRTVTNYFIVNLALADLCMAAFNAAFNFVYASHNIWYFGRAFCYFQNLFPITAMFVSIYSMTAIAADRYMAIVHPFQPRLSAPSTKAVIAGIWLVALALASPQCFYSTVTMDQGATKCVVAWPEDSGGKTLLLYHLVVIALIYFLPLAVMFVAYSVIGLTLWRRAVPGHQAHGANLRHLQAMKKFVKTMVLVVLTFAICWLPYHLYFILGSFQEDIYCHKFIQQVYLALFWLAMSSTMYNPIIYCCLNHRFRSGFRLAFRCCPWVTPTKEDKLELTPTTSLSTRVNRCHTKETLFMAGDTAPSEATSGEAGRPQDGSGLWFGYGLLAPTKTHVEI
# Sequence of human Opioid Receptor Delta 1 (Opiate D1), OPRD1 (gene 4985) (P41143 whole entry, looked up): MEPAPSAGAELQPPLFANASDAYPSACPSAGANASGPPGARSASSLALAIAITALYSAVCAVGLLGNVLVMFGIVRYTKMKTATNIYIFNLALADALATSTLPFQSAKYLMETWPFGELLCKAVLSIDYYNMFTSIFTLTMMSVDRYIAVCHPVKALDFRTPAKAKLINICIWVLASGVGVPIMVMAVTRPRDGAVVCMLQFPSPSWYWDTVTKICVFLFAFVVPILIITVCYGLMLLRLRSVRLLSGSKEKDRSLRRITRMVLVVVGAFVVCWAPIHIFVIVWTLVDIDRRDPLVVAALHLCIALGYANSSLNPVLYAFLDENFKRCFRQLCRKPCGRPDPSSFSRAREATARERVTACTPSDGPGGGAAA
# Sequence of human Endothelin Receptor Type B (ETB), EDNRB (gene 1910) (P24530 whole entry, looked up): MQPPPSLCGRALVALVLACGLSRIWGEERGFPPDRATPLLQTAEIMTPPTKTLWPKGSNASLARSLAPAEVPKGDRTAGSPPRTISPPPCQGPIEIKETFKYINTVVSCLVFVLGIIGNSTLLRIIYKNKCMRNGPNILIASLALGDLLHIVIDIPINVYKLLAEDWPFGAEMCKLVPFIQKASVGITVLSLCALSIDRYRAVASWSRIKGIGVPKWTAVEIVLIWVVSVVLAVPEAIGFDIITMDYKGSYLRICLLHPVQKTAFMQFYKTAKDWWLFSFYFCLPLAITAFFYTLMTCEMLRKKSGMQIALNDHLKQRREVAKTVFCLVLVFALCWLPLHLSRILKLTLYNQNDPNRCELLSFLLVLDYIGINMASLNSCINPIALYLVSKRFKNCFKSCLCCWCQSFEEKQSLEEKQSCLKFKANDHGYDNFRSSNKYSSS
# Sequence of Muscarinic acetylcholine receptor M3 (Homo sapiens) (P20309 whole entry, looked up): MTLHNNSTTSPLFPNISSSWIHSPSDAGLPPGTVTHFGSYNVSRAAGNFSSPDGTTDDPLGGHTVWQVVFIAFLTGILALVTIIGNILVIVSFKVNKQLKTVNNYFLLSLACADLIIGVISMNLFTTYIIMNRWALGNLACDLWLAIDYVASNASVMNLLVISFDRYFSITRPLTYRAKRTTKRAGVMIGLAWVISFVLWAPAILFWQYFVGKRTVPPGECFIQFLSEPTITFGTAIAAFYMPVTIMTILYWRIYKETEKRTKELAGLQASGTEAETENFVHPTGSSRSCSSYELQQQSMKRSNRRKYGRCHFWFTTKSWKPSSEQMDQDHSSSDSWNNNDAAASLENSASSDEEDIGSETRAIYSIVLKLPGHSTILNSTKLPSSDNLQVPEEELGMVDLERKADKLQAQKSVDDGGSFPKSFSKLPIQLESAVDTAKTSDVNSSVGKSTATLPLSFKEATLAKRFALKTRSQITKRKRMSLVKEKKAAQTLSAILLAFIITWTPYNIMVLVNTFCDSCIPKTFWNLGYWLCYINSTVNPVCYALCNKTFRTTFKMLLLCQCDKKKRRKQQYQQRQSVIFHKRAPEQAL
# Sequence of human Histamine 1 Receptor (H1), HRH1 (gene 3269) (P35367 whole entry, looked up): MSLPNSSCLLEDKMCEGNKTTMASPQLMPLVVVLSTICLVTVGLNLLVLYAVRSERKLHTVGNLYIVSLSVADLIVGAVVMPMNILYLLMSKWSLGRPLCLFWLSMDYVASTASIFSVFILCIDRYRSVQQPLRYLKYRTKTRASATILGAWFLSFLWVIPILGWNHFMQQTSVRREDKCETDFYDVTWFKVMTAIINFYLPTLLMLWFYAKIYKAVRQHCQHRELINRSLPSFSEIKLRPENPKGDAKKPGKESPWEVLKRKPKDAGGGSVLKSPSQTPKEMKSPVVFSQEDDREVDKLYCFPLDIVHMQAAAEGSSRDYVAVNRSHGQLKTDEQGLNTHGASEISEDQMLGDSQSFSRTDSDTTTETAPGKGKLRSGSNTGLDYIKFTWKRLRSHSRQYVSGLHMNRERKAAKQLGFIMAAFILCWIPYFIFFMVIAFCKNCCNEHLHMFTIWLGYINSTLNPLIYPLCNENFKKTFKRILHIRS
# Sequence of human Neuropeptide Receptor Y1 (NPY1), NPY1R (gene 4886) (P25929 whole entry, looked up): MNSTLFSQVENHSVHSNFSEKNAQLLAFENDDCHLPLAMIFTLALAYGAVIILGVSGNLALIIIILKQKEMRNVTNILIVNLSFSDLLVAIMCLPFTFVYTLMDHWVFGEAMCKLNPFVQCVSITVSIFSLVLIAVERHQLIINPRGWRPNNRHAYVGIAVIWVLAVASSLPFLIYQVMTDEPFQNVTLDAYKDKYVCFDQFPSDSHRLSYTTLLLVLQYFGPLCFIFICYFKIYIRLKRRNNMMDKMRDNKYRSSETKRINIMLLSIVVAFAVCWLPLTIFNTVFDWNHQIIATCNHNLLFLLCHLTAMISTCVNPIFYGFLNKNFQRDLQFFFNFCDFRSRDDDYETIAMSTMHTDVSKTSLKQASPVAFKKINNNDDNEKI
compound,measurement,setting,value
CCN(CC)CCOc1ccc(C(=C(Cl)c2ccccc2)c2ccccc2)cc1,AC50,[1],29.1 µM (active)
same,AC50,[2],1.79 µM (active)
same,AC50,[3],32.3 µM (active)
same,AC50,[4],2.28 µM (active)
same,AC50,[5],4.2 µM (active)
same,AC50,[6],2.53 µM (active)
same,AC50,[7],31.8 µM (active)
same,AC50,[8],9.71 µM (active)
same,outcome,[9],inactive
same,AC50,[10],9.7 µM (active)
same,AC50,[11],28.9 µM (active) and 7.41 µM (active) and 31.3 µM (active)
NCCOCCOCCN,outcome,[3],inactive
Cc1c(C)c2c(c(C)c1O)CCC(C)(COc1ccc(CC3SC(=O)NC3=O)cc1)O2 (centres undefined),outcome,[2],inactive
CC(=O)OCC(COC(C)=O)OC(C)=O,AC50,[12],40.5 µM (active)
O=C(N[C@@H](c1ccccc1)[C@@H]1CCCCN1)c1cccc(C(F)(F)F)c1Cl,outcome,[2],inactive
same,outcome,[13],inactive
same,AC50,[4],12.1 µM (active)
same,AC50,[6],25 µM (active)
same,AC50,[8],17.8 µM (active)
CCC(C)N(C)C(=O)c1cc2ccccc2c(-c2ccccc2Cl)n1 (centres undefined),AC50,[13],15.9 µM (active)
same,AC50,[8],15.9 µM (active)
same,AC50,[14],1 µM (active)
same,outcome,[15],inactive
CCc1nc(N)nc(N)c1-c1ccc(Cl)cc1,AC50,[4],4.73 µM (active)
same,outcome,[16],inactive
same,AC50,[17],13.9 µM (active)
same,outcome,[5],inactive
OCC(O)CO,outcome,[10],inactive
CS(=O)(=O)c1ccc([C@@H](C[C@H]2CCC(=O)C2)C(=O)Nc2cnccn2)cc1Cl,outcome,[18],inactive
Nc1nc(=S)c2[nH]cnc2[nH]1,AC50,[8],44.4 µM (active)
O=C1CCCCC1,outcome,[19],inactive
CN(C)C(=O)NC1(c2ccccc2)CCN(CCC[C@]2(c3ccc(Cl)c(Cl)c3)CCCN(C(=O)c3ccccc3)C2)CC1,AC50,[2],4 µM (active)
same,AC50,[20],2.02 µM (active)
same,AC50,[16],3.84 µM (active)
same,AC50,[17],2.41 µM (active)
same,AC50,[5],3.46 µM (active)
same,AC50,[6],2.01 µM (active)
same,AC50,[8],0.164 µM (active)
same,outcome,[10],inactive
